In the library only some 2.4% were active in any assay of this set; here they are far more common.
SmPrx2 inh – Schistosoma Mansoni Peroxiredoxins (Prx2) | Schistosoma mansoni peroxiredoxin 2 (Prx2) | S. mansoni Prx2 activity coupled to TGR/GSH (TGR is thioredoxin glutathione reductase), NADPH fluorescence loss, qHTS | Potency, µM | actives 0.07% (n = 65,000) | AID 448, 2006
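Prx2 inhibition was measured as reduced NADPH consumption when electrons flowed from NADPH through TGR and glutathione to Prx2 and H2O2. Plates were read kinetically over 8 min; enzyme reagents were held at 4 deg C during dispensing.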
Anthrax LT inh – qHTS Assay for Anthrax Lethal Toxin Internalization. Cells, anthrax lethal toxin internalization, FRET ratio (460/530). Potency, µM (highest dose often 40 µM), inactives show at the top dose activity change, negative = inhibition, actives largely listed as inhibitors. actives 0.67% (n = 70,000). AID 912, 2007; note: % is set by controls: 0 for no effect and ±100 for the full control effect; nearly all actives have a fitted effect of over 50% in size
AmpC inh det – Promiscuous and Specific Inhibitors of AmpC Beta-Lactamase (assay with detergent); purified AmpC, nitrocefin hydrolysis with detergent; Potency, µM (top dose mostly 28.7 µM), for inactives: top-dose activity change, negative = inhibition; actives 0.09% (n = 71,000); active = well fitted curve in the direction sought with a large enough effect; inconclusive = small, poorly fitted or top-dose-only effect; note: % is set by controls: 0 for no effect and ±100 for the full control effect
Target sequence (P00811 whole entry, looked up): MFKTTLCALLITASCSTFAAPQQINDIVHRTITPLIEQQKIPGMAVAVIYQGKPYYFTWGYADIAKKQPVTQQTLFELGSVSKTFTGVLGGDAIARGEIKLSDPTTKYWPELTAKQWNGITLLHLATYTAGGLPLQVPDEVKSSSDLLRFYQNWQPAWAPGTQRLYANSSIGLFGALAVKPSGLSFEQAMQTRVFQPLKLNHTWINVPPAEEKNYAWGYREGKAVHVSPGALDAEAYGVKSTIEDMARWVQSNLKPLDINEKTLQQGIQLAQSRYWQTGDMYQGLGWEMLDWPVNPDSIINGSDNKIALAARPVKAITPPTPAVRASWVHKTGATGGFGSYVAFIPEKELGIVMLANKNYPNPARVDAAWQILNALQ
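E. coli AmpC (5.3 nM) in 20 mM phosphate pH 7.0 with 0.01% Triton X-100, preincubated 15 min RT with compound; nitrocefin (2 uL of 800 uM stock) hydrolysis followed by 480 nm absorbance every 20 s over 4 min.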
AmpC inh no det – Promiscuous and Specific Inhibitors of AmpC Beta-Lactamase (assay without detergent); P00811; AmpC nitrocefin hydrolysis, absorbance 480 nm, no detergent; Potency, µM (highest dose often 28.7 µM), inactives show at the top dose activity change, negative = inhibition; actives 1.8% (n = 71,000); AID 585, 2007; note: % of control where 0% means no effect
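AmpC, 20 mM phosphate pH 7.0; 15 min cpd preinc, RT; start with nitrocefin (800 uM stock); A480 kinetic read, 20 s intervals, 4 min. No-enzyme wells = negative control.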
The depositor's hits bear a star; [ ] = dose if it differs, or a comment. Unless noted, calls come from the whole dose curve. Potency is the fitted concentration of half-maximal effect.

For CCn1c(=O)c2cc(C(=O)NCCN3CCOCC3)sc2c2ccccc21 the results were SmPrx2 inh >57, Anthrax LT inh -9%, AmpC inh det 12% and AmpC inh no det 4µM*[single pt active].
For CC1CC(C)CN(C(=O)C(NS(=O)(=O)c2ccc3c(c2)oc(=O)n3C)C(C)C)C1 (stereo unspecified) the results were SmPrx2 inh >57, Anthrax LT inh -6%, AmpC inh det 13% and AmpC inh no det 4µM*[single pt active].
`COc1ccc(-c2nc(NC(=O)c3cc(C(C)(C)C)nn3C)sc2C)cc1` gave SmPrx2 inh >57, Anthrax LT inh 5µM*, AmpC inh det 7% and AmpC inh no det 21%.
`Nc1ccc(S(=O)(=O)NCCS(=O)(=O)O)cc1` gave SmPrx2 inh >57, Anthrax LT inh -1%[8 µM], AmpC inh det 0%[5.75 µM] and AmpC inh no det -1%[5.75 µM].
`CC1=CC(=O)CC(C)(C)[C@]1(O)/C=C\C(C)=C\C(=O)O` gave SmPrx2 inh >57, Anthrax LT inh -3%[8 µM], AmpC inh det -2%[5.75 µM] and AmpC inh no det 4%[5.75 µM].
`CC1CCCCC1NC(=O)CC1Oc2ccccc2NC1=O` (stereo unspecified) gave SmPrx2 inh >57, Anthrax LT inh -8%, AmpC inh det 15% and AmpC inh no det 4µM*[single pt active].
`CN(Cc1ccco1)c1ccnc(-c2cccc(C#N)c2)n1` gave SmPrx2 inh >57, Anthrax LT inh inconclusive, AmpC inh det 10% and AmpC inh no det 65%.
For COc1ccc(S(=O)(=O)Cc2ccc(C(=O)NC3CC3)o2)cc1 the results were SmPrx2 inh >57, Anthrax LT inh 9%, AmpC inh det 4% and AmpC inh no det 0%.
Screening O=C(Cn1ncc2c(=O)oc3ccccc3c21)NCCC1=CCCCC1 returned SmPrx2 inh >57, Anthrax LT inh -6%, AmpC inh det 0% and AmpC inh no det -4%.
CCOC(=O)CN1C(=O)C(O)=C(C(C)=O)C1c1ccccc1 (stereo unspecified) was read as SmPrx2 inh >57, AmpC inh det -2% and AmpC inh no det 1%.
For O=C(Cn1ncc2c(=O)oc3ccccc3c21)NCC1CCCO1 (stereo unspecified) the results were SmPrx2 inh >57, Anthrax LT inh -10%, AmpC inh det 17% and AmpC inh no det 4µM*[single pt active].
`CCN(CC)S(=O)(=O)c1ccc(NC2c3ccccc3C(=O)N2Cc2ccc3c(c2)OCO3)cc1` (stereo unspecified) gave SmPrx2 inh >57, Anthrax LT inh inconclusive, AmpC inh det 15% and AmpC inh no det 4µM*[single pt active].
`Cc1ccc(OP(=O)(Oc2ccc(C)cc2)Oc2ccc(C)cc2)cc1` gave Anthrax LT inh -14%, AmpC inh det 17% and AmpC inh no det -21%.
CC(CN(C)Cc1ccccc1)OC(=O)C1COc2ccccc2O1 (stereo unspecified) was read as SmPrx2 inh >57, Anthrax LT inh 5%, AmpC inh det 10% and AmpC inh no det 4µM*[single pt active].
Screening N#Cc1cccc(-c2nccc(-n3ccnc3)n2)c1 returned SmPrx2 inh inconclusive, Anthrax LT inh -9%, AmpC inh det 4% and AmpC inh no det 12%.
Screening Cc1c([C@@H](C)[C@H]2NC[C@H](C)C[C@@H]2O)ccc2c1C[C@@H]1[C@H]2CC=C2C[C@@H](O)CC[C@@]21C returned SmPrx2 inh >57, Anthrax LT inh 8%[8 µM], AmpC inh det -2%[5.75 µM] and AmpC inh no det -2%[5.75 µM].
For O=c1oc2ccccc2n1CCn1c2ccccc2c2nc3ccccc3nc21 the results were SmPrx2 inh >57, Anthrax LT inh 9%, AmpC inh det -3% and AmpC inh no det -4%.
For CN(C)CCCn1cc(C2=C(c3c[nH]c4ccccc34)C(=O)NC2=O)c2ccccc21 the results were SmPrx2 inh >57, Anthrax LT inh 0.4µM*, AmpC inh det -3% and AmpC inh no det 36%.
For Cc1noc(C)c1-c1cncnc1NCc1cccnc1 the results were SmPrx2 inh >57, Anthrax LT inh inconclusive, AmpC inh det 6% and AmpC inh no det 18%.
For Cc1ccc(S(=O)(=O)n2nc(C)c(Br)c2C)c(C)c1C the results were SmPrx2 inh >57, Anthrax LT inh 13µM*, AmpC inh det 8% and AmpC inh no det -8%.
OCCN1CCN(c2ncnc3ccc(Br)cc23)CC1 was read as SmPrx2 inh >57, Anthrax LT inh -4%, AmpC inh det 13% and AmpC inh no det 4µM*[single pt active].
`Cn1c(-c2cccc(Br)c2)cnc1NCc1cccnc1` gave SmPrx2 inh >57, Anthrax LT inh -10%, AmpC inh det 9% and AmpC inh no det 12%.
Screening O=C(Cn1c(-c2ccccc2)noc1=O)Nc1ccc(N2CCCCCC2)cc1 returned SmPrx2 inh >57, Anthrax LT inh inconclusive, AmpC inh det -2% and AmpC inh no det 13µM*.
`COc1cccc(-n2c(Cc3cc(=O)[nH]c(=O)[nH]3)nnc2SCC(=O)NC2CCCCC2)c1` gave SmPrx2 inh >57, Anthrax LT inh 1%, AmpC inh det 16% and AmpC inh no det inconclusive.
Screening C#CCOC(=O)[C@H](N)CC(N)=O returned SmPrx2 inh >57, Anthrax LT inh 17%[8 µM], AmpC inh det -5%[5.75 µM] and AmpC inh no det 7%[5.75 µM].
COc1cccc(-n2c(Cc3cc(=O)[nH]c(=O)[nH]3)nnc2SCC(=O)N2CCCCC2)c1 was read as SmPrx2 inh >57, Anthrax LT inh -2%, AmpC inh det 12% and AmpC inh no det 4µM*[single pt active].
For O=C(CC1(O)C(=O)Nc2cc(Cl)cc(Cl)c21)c1ccccc1O (stereo unspecified) the results were SmPrx2 inh >57, Anthrax LT inh -5%, AmpC inh det 10µM* and AmpC inh no det 13µM*.
For Cc1cc(N2CCN(S(=O)(=O)c3ccc(Cl)cc3)CC2)c2ccccc2n1 the results were Anthrax LT inh 10µM*, AmpC inh det -4% and AmpC inh no det 123%.
O=C(NCCN1CCN(c2ccccc2)CC1)C1CCCN(S(=O)(=O)c2cnc[nH]2)C1 (stereo unspecified) was read as SmPrx2 inh >57, Anthrax LT inh -7%, AmpC inh det 10% and AmpC inh no det 2.5µM*[single pt active].
Screening COC(=O)c1cc(-c2ccc(OC)c(OC)c2)on1 returned SmPrx2 inh >57, Anthrax LT inh -2%, AmpC inh det 0% and AmpC inh no det 10%.
Screening CC[C@H]1CN2CC[C@@H]1C[C@@H]2[C@H](O)c1ccnc2ccccc12 returned SmPrx2 inh >57, Anthrax LT inh -14%, AmpC inh det 2% and AmpC inh no det 1%.
`N[C@H](CCl)C(=O)O` gave SmPrx2 inh >57, Anthrax LT inh 0%, AmpC inh det -1% and AmpC inh no det -3%.
